This is a sample that favours compounds with a hit; in the whole collection about 3.8% have one here.
Nrf2 ARE act – activates Nrf2 signaling; AREc32 ARE-luciferase reporter (MCF7-derived line), luminescence, 24 h; Potency, µM (titrated, usually from 46.1 µM), without a hit: at the highest dose activation, hits mostly activators; 410,000 compounds, 0.31% hits; AID 624171; note: % of control where 0% means no effect; nearly all actives have a fitted effect of over 65% in size
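Reporter line AREc32 (ARE-Fluc), seeded overnight in OPTI-MEM with 5% FBS; compound pin-transferred, 24 hr at 37 deg C, 5% CO2; luminescent read-out.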
mIDH1 inhibitor – blocks human mutant IDH1 R132H enzyme | O75874 | IDH1-R132H enzyme, NADPH consumption, diaphorase/resazurin fluorescence | Potency, µM (top dose mostly 76.6 µM), inactives show top-dose activity change, negative = inhibition, actives largely listed as inhibitors | 390,000 compounds, 0.093% hits | AID 602179; note: % is set by controls: 0 for no effect and ±100 for the full control effect; nearly all actives have a fitted effect of over 65% in size
Target sequence (O75874 whole entry R132H, stated change not applied): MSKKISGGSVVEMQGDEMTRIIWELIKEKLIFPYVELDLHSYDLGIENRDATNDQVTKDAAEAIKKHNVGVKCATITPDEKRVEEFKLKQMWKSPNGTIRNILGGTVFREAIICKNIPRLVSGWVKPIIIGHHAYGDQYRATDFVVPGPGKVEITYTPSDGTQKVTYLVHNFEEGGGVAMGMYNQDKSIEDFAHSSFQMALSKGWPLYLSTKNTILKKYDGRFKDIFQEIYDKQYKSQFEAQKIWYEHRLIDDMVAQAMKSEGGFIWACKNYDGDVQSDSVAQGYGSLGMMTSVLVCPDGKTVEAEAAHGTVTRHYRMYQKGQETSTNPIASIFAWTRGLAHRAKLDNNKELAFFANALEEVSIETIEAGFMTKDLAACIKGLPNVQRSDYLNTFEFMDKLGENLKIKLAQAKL
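IDH1-R132H (0.5 ug/mL dispensed) in pH 7.5 Tris buffer was preincubated 30 min with compound, then given a substrate mix of 0.016 mM NADPH and 2 mM alpha-KG for 80 min at room temperature; remaining NADPH was read by diaphorase/resazurin fluorescence.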
A549 tox – counter-screen for Nrf2 inhibitors: cytotoxicity in A549 cells. Potency, µM (doses to about 46 µM), for inactives: at the highest dose activity change, negative = cytotoxicity, hits mostly inhibitors. A549 ARE-Fluc cells, CellTiter-Fluor viability, 18-24 h. 390,000 compounds, 0.16% hits; note: % is set by controls: 0 for no effect and ±100 for the full control effect
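A549 ARE_Fluc cells in 5% FBS OPTI-MEM were exposed to compounds in concentration-response for 18-24 h at 37 deg C. Viability was read by CellTiter-Fluor fluorescence (Ex 405/Em 525) after 30 min, before the luciferase read.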
ELG1 repair inh – inhibitors of ELG1-dependent DNA repair in HEK293T cells. 330,000 compounds, 2.3% hits. AID 504467. HEK293T ELG1-luciferase reporter, luminescence, 16 h; DNA damage induced by 5-fluorouridine. Potency, µM (highest dose often 46.1 µM), without a hit: at the highest dose activity change, negative = inhibition, most hits filed as inhibitors; note: % is set by controls: 0 for no effect and ±100 for the full control effect; nearly all actives have a fitted effect of over 55% in size
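Step one: seed 2,000 cells per well. Step two: pin-transfer compound or DMSO alongside 5-fluorouridine. Step three: incubate 16 hr, 37 °C, 5% CO2. Step four: add ONE-Glo, wait 30 min, read luminescence.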
Nrf2 inh – blocks Nrf2 signaling; A549 ARE-Fluc reporter, luciferase luminescence, 18-24 h; Potency, µM (titrated, usually from 46 µM), without a hit: at the highest dose activity change, negative = inhibition, usual class: inhibitors; 360,000 compounds, 2.1% hits; AID 504444; note: % is set by controls: 0 for no effect and ±100 for the full control effect; nearly all actives have a fitted effect of over 60% in size
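Two sequential reads on A549 ARE_Fluc cells exposed to compound for 18-24 h: a CellTiter-Fluor fluorescence read for viability, then a luciferase luminescence read for Nrf2/ARE activity.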
* = called active by the depositor; [ ] = remark or other dose. Calls come from the whole dose curve; as a rule, active = well fitted curve in the direction sought with a large enough effect; inconclusive = small, poorly fitted or top-dose-only effect, or another doubt; inactive = no such curve, though single readings can be large; an effect the other way counts as inactive or inconclusive. Potency is the fitted concentration of half-maximal effect.

Results for CSc1nc2c([nH]c3ccccc32)c(=O)n1-c1ccc(C)cc1 ?
Nrf2 ARE act: 3.7%; mIDH1 inhibitor: -5.0%; A549 tox: 2.1%

Results for COc1ccc(N2CC(C)Cn3c2nc2c3c(=O)n(Cc3ccccc3)c(=O)n2C)c(OC)c1 (stereo not drawn) ?
Nrf2 ARE act: 0.2%; mIDH1 inhibitor: -1.5%; A549 tox: inconclusive; ELG1 repair inh: 18.3µM*; Nrf2 inh: -5.5%

What do the screens show for `CS(=O)(=O)N1CCCCC1c1cc(C(=O)Nc2ccccc2Cl)no1` (stereo not drawn)?
Nrf2 ARE act: 3.1%

Results for COc1ccc(NC(=O)CNC(=O)Cn2c(C)cc3ccccc3c2=O)cc1OC ?
Nrf2 ARE act: 0.2%; mIDH1 inhibitor: 10.4%; A549 tox: 1.5%; ELG1 repair inh: 8.2µM*; Nrf2 inh: inconclusive

Results for COCCNCc1cc(C)n(-c2cc(S(=O)(=O)N3CCOCC3)ccc2N2CCCC2)c1C ?
Nrf2 ARE act: 0.2%; mIDH1 inhibitor: 3.8%; A549 tox: 1.5%; Nrf2 inh: 13.9%

How did O=C(CNC(=O)c1ccc(C(F)(F)F)cc1)OC(C(=O)Nc1cc(C(F)(F)F)ccc1Cl)c1ccccc1 (stereo not drawn) do in these assays?
A549 tox: 14.0%; Nrf2 inh: 12.9%

How did NS(=O)(=O)c1ccc(N/N=C/c2ccc[nH]2)c([N+](=O)[O-])c1 do in these assays?
Nrf2 ARE act: 6.7%; mIDH1 inhibitor: -2.7%; A549 tox: -6.1%; ELG1 repair inh: inconclusive; Nrf2 inh: 8.2µM*

How did O=c1c2ccccc2nc(/C=C/c2ccccc2)n1CCCO do in these assays?
Nrf2 ARE act: 11.3%; mIDH1 inhibitor: -5.5%; A549 tox: -1.1%; ELG1 repair inh: -28.2%; Nrf2 inh: -19.3%

Results for COc1ccc(-n2c(-c3ccccc3)cc3c2CCCC3=O)cc1 ?
Nrf2 ARE act: 5.8%; mIDH1 inhibitor: -29.4%; A549 tox: 3.6%; ELG1 repair inh: 3.5%; Nrf2 inh: -29.9%

What do the screens show for `O=C(Nc1ccc([N+](=O)[O-])cc1)Nc1nc(-c2ccc(Cl)s2)cs1`?
Nrf2 ARE act: 7.2%; mIDH1 inhibitor: -6.3%; A549 tox: inconclusive; ELG1 repair inh: 10.3µM*; Nrf2 inh: inconclusive

How did CCCn1c2c(c(=N)c3c1CCC3)CCCC2 do in these assays?
Nrf2 ARE act: -0.1%; mIDH1 inhibitor: -7.6%; A549 tox: 3.7%; ELG1 repair inh: 8.7%; Nrf2 inh: inconclusive

What do the screens show for `CCN(CC)S(=O)(=O)c1ccc(N2CCOCC2)c(NC(=O)c2nn(C)c(=O)c3ccccc23)c1`?
Nrf2 ARE act: 0.1%; mIDH1 inhibitor: 3.5%; A549 tox: -0.4%; Nrf2 inh: -5.3%

How did C=CCC[C@H](Cc1ccc(F)cc1)C(=O)OC[C@@H](Cc1c[nH]c2ccccc12)NC(=O)[C@@H](CC=C)CC(=O)N(CCO)Cc1ccccc1 do in these assays?
Nrf2 ARE act: -4.2%; mIDH1 inhibitor: 4.3%; A549 tox: 11.6µM*; ELG1 repair inh: 25.9µM*; Nrf2 inh: 9.2µM*

What do the screens show for `CCN(CC)S(=O)(=O)c1ccc(O)c(NC(=O)c2cc(-c3cc(OC)c(OC)c(OC)c3)nc3ccccc23)c1`?
Nrf2 ARE act: 0.1%; mIDH1 inhibitor: -9.5%; A549 tox: -10.7%; ELG1 repair inh: 16.4µM*; Nrf2 inh: 12.6%

What do the screens show for `CC(=O)c1ccc(N2CCN(C(=O)Nc3ccc(Cl)cc3)CC2)cc1`?
Nrf2 ARE act: 4.0%; mIDH1 inhibitor: -2.7%; A549 tox: -6.9%; ELG1 repair inh: 16.4µM*; Nrf2 inh: 16.4µM*

How did CS(=O)(=O)N1CCC(C(=O)Nc2ccc(Cl)cc2Cl)CC1 do in these assays?
Nrf2 ARE act: -0.9%; mIDH1 inhibitor: 5.8%

How did O=C(Nc1nc(-c2ccccc2)cs1)c1ccccc1NS(=O)(=O)c1ccc(F)cc1 do in these assays?
Nrf2 ARE act: 11.1%; mIDH1 inhibitor: -7.4%; A549 tox: inconclusive; ELG1 repair inh: inconclusive; Nrf2 inh: 6.51µM*

What do the screens show for `Cc1ccc(Sc2cnn(-c3ccccc3)c(=O)c2Cl)cc1`?
Nrf2 ARE act: 5.01µM*; mIDH1 inhibitor: 6.5%; A549 tox: 0.6%; ELG1 repair inh: -2.8%; Nrf2 inh: 6.1%

Results for Cc1cc(C)c(C)c(C(=O)CSc2nnc(-c3ccc4[nH]c(C)c(C)c4c3)o2)c1C ?
Nrf2 ARE act: -0.6%; mIDH1 inhibitor: 10.4%; A549 tox: inconclusive; ELG1 repair inh: 16.4µM*; Nrf2 inh: 11.6µM*

Results for Cc1ccccc1-n1c(SCC(=O)N/N=C/c2c(C)nn(-c3ccccc3)c2C)nc2ccccc2c1=O ?
Nrf2 ARE act: 2.0%; mIDH1 inhibitor: 6.0%; A549 tox: inconclusive; ELG1 repair inh: inconclusive; Nrf2 inh: inconclusive

What do the screens show for `CC(C)CCNC(=O)CSCc1cnn(-c2ccccc2)c1-n1cccc1`?
Nrf2 ARE act: 3.6%; mIDH1 inhibitor: -3.8%; A549 tox: 4.4%; Nrf2 inh: -18.5%

What do the screens show for `Cc1cc(CNC(=O)COc2ccc(F)cc2F)c2ccccc2n1`?
Nrf2 ARE act: 2.8%; mIDH1 inhibitor: -3.0%; A549 tox: -6.4%; ELG1 repair inh: inconclusive; Nrf2 inh: 16.4µM*

What do the screens show for `Cn1c(N)c(C(C[N+](=O)[O-])c2c(F)cccc2Cl)c(=O)n(C)c1=O` (stereo not drawn)?
Nrf2 ARE act: 15.8µM*; mIDH1 inhibitor: 15.7%; A549 tox: -5.0%; ELG1 repair inh: inconclusive; Nrf2 inh: 10.9%

How did COc1cc(F)c(S(=O)(=O)N2CCN(S(=O)(=O)c3ccc(N)cc3)CC2)c(F)c1 do in these assays?
A549 tox: 2.6%; Nrf2 inh: -6.3%

How did COc1ccc(C(=O)Nc2ccc(NC(=O)c3cccs3)cc2)cc1Cl do in these assays?
Nrf2 ARE act: -0.4%; mIDH1 inhibitor: 7.7%; A549 tox: -0.6%; ELG1 repair inh: inconclusive; Nrf2 inh: -12.2%

What do the screens show for `COC(=O)c1[nH]c2cc(C)ccc2c1NC(=O)CN1CCN(c2ccccc2OC)CC1`?
Nrf2 ARE act: 4.3%; mIDH1 inhibitor: 1.2%; A549 tox: -4.2%; ELG1 repair inh: 20.6µM*; Nrf2 inh: inconclusive

How did Cc1ccc(S(=O)(=O)N2CCOCC2)cc1C(=O)Nc1nc(-c2ccccn2)cs1 do in these assays?
Nrf2 ARE act: 1.4%; mIDH1 inhibitor: 2.5%; A549 tox: -12.2%; ELG1 repair inh: inconclusive; Nrf2 inh: 9.2µM*

What do the screens show for `Cc1cccc(Nc2nc(N)c([N+](=O)[O-])c(N3CCCC(C)C3)n2)c1` (stereo not drawn)?
Nrf2 ARE act: 4.0%; mIDH1 inhibitor: inconclusive; A549 tox: -18.2%; ELG1 repair inh: 25.9µM*; Nrf2 inh: 16.4µM*

Results for CC(=O)Nc1sc2c(c1C#N)CCC(C)C2 (stereo not drawn) ?
Nrf2 ARE act: 3.2%; mIDH1 inhibitor: 18.0%; A549 tox: 1.8%; ELG1 repair inh: inconclusive; Nrf2 inh: 0.4%

Results for Cc1c(Cl)cccc1NC(=O)CSc1nc2ncccc2o1 ?
Nrf2 ARE act: 2.8%; mIDH1 inhibitor: 2.0%; A549 tox: 9.5%; Nrf2 inh: 5.9%

Results for CC(NC(=O)COC(=O)c1ccc[nH]c1=O)c1ccccc1 (stereo not drawn) ?
Nrf2 ARE act: -0.3%; mIDH1 inhibitor: -0.1%; A549 tox: 1.0%; ELG1 repair inh: 6.9%; Nrf2 inh: -3.4%

Source: PubChem (National Center for Advancing Translational Sciences (NCATS))
